# In PubChem BioAssay (EPA / NIEHS):
# The source made the active and inactive calls. The calls were made as follows: active = hit-call score of the fitted dose curve at least 0.9, where 1 is the maximum; inactive = score below 0.9.
# Columns and labels:
# [1] = APR_HepG2_CellLoss_72hr: Apredica 72-hour HepG2 Assay for Cell Loss (AID 2282915); details: high-content imaging
# Outline: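 Cell number comes from Hoechst 33342-labelled nuclei, imaged at 20x after 3.7% formaldehyde fixation. Dosing was 0.39–200 uM, ten concentrations in duplicate, 0.5% DMSO final, for 72 h. Bidirectional fit relative to DMSO baseline.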
# [2] = APR_HepG2_P-H2AX_72hr: Apredica 72-hour HepG2 Assay for H2AX Phosphorylation (AID 2282916); details: imaging, actives raise or lower the signal;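 also: phospho-histone H2A.x immunostain intensity per cell marking DNA damage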
# Outline: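 Following 72 hr treatment with 0.39–200 uM compound, HepG2 cells were formaldehyde-fixed, permeabilized and stained for phospho-H2A.x; signal was measured by high-content imaging and fitted bidirectionally against DMSO controls.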
# [3] = APR_HepG2_MitoMembPot_72hr: Apredica 72-hour HepG2 Assay for Mitochondrial Membrane Potential (AID 2282917); details: imaging, actives raise or lower the signal
# Outline: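 Membrane potential read by MitoTracker Red CMXRos (250 nM, 30 min, pre-fixation) fluorescence imaging of HepG2 after 72 hr exposure. Ten concentrations, 0.39–200 uM, duplicate wells, 0.5% DMSO; fitted in both directions against DMSO baseline.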
# [4] = APR_HepG2_MitoticArrest_72hr: Apredica 72-hour HepG2 Assay for Mitotic Arrest (AID 2282918); details: high-content imaging, actives raise or lower the signal
# Outline: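 HepG2 cells treated 72 h at 0.39–200 uM, 0.5% DMSO final; formaldehyde-fixed, stained with Hoechst 33342 and phospho-histone H3 antibody, imaged by high-content fluorescence; bidirectional fit versus DMSO.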
# [5] = APR_HepG2_MicrotubuleCSK_72hr: Apredica 72-hour HepG2 Assay for Microtubule CSK Stabilty (AID 2282919); details: HepG2 microtubule cytoskeleton, high-content imaging, actives raise or lower the signal
# Outline: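 Read-out is tubulin fluorescence intensity from high-content imaging of HepG2 cells, with nuclei identified by Hoechst 33342. Treatment lasts 72 h at 0.39–200 uM, and curves are fitted bidirectionally against the DMSO negative control.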
# [6] = APR_HepG2_P-H2AX_24hr: Apredica 24-hour HepG2 Assay for H2AX Phosphorylation (AID 2282920); details: high-content imaging, actives raise or lower the signal
# Outline: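 HepG2 cells dosed 24 h at 0.39–200 uM (10 points, duplicate, 0.5% DMSO final). Formaldehyde-fixed and permeabilized, then immunostained for phospho-H2A.x with Hoechst. Fluorescence quantified by high-content imaging, fitted bidirectionally versus DMSO.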
# [7] = APR_HepG2_StressKinase_72hr: Apredica 72-hour HepG2 Assay for Stress Kinase (AID 2282921); details: HepG2 stress kinase (phospho-c-Jun) imaging, actives raise or lower the signal
# Outline: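 Fluorescence intensity of Cy3-tagged anti-phospho-c-Jun antibody, quantified per cell from Hoechst-defined nuclei across six images per well, served as the read-out following 72 h exposure (0.39–200 uM, 0.5% v/v DMSO).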
# [8] = APR_HepG2_NuclearSize_72hr: Apredica 72-hour HepG2 Assay for Nuclear Size (AID 2282925); details: high-content imaging, actives raise or lower the signal
# Outline: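 HepG2; cpd 0.39–200 uM, 10 conc, duplicate; 72 h; DMSO 0.5% v/v; fix 3.7% formaldehyde 30 min RT; Triton permeabilization; Hoechst 2 ug/mL; HCS imaging 20x; nuclear diameter; gain/loss fit vs DMSO.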
# [9] = ATG_CRE_CIS: Attagene CIS-FACTORIAL HepG2 Assay for human cAMP Responsive Element (CRE) binding protein 3 (AID 2282926); details: HepG2 CRE cis-reporter, Attagene multiplexed mRNA; actives raise or lower the signal
# Outline: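 HepG2 cells transiently transfected with cis-element-driven multiple reporter transcription units; CRE reporter mRNA measured 24 h after dosing by RT-PCR, 6-FAM labelling, HpaI digestion and capillary electrophoresis. Bidirectional fit versus DMSO baseline.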
# [10] = target: CCAAT/enhancer-binding protein beta (Homo sapiens) (UniProt P17676); test: ATG_C_EBP_CIS: Attagene CIS-FACTORIAL HepG2 Assay for human CCAAT/Enhancer Binding Protein (C/EBP) beta (AID 2282927); details: HepG2 Attagene cis-factorial transcription factor reporter; actives raise or lower the signal
# Outline: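 Endogenous C/EBPb-driven reporter transcripts measured in transfected human HepG2 cells at 24 h via RT-PCR and capillary electrophoresis of labelled fragments. Activity fitted in both directions relative to DMSO baseline.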
# [11] = ATG_CMV_CIS: Attagene CIS-FACTORIAL HepG2 Assay for human CMV (Internal Marker) (AID 2282928); details: HepG2 CMV promoter reporter, transcription factor profiling; actives raise or lower the signal;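 also: endpoint acts as a background internal control marker rather than a target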
# Outline: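 Endogenous transcription factor activity read in HepG2 via transfected cis-promoter reporter units. After 24 h dosing, reporter mRNA measured by RT-PCR/capillary electrophoresis; gain or loss of signal fit relative to DMSO.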
# [12] = ATG_DR4_LXR_CIS: Attagene CIS-FACTORIAL HepG2 Assay for human Liver X Receptor (LXR), DR4 submotif (AID 2282929); details: HepG2 Attagene DR4 cis-reporter, mRNA transcription; actives raise or lower the signal
# Outline: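 The endpoint is DR4-element-driven reporter transcripts after 24 h chemical exposure of transfected HepG2 cells. These were measured via RT-PCR and capillary electrophoresis, and gain or loss of signal was fitted relative to DMSO controls.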
# [13] = ATG_AP_1_CIS: Attagene CIS-FACTORIAL HepG2 Assay for human Activator Protein 1 (AP-1) (AID 2282931); details: HepG2 Attagene cis-factorial AP-1 reporter mRNA; actives raise or lower the signal
# Outline: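 Readout is reporter transcript level from endogenous transcription factor activity, quantified by RT-PCR with fluorescent primer extension and capillary electrophoresis. Transiently transfected HepG2 cells, 24 h exposure. Curves fitted both directions versus DMSO.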
# [14] = ATG_AP_2_CIS: Attagene CIS-FACTORIAL HepG2 Assay for human Activator Protein 2 (AP-2) (AID 2282932); details: HepG2 AP-2 cis-reporter, Attagene transcription factor profiling; actives raise or lower the signal
# Outline: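 Step one: transient transfection of HepG2 with reporter transcription units. Step two: 24 h chemical exposure. Step three: RNA extraction, RT-PCR, labelled fragment analysis by capillary electrophoresis; DMSO serves as baseline.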
# [15] = ATG_BRE_CIS: Attagene CIS-FACTORIAL HepG2 Assay for human Bone Morphogenetic Protein (BMP) Response Element (BRE) (AID 2282933); details: HepG2 BMP response element reporter, Attagene transcription factor profiling; actives raise or lower the signal
# Outline: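 HepG2 cells transiently transfected with CIS reporter units (endogenous TF activity, BMP response element), dosed 24 h. Reporter mRNA quantified by RT-PCR, fluorescent labelling and capillary electrophoresis; bidirectional fit vs DMSO baseline.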
# [16] = APR_HepG2_p53Act_72hr: Apredica 72-hour HepG2 Assay for p53 Activation (AID 2282923); details: high-content imaging, actives raise or lower the signal;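 also: average cellular p53 protein immunofluorescence intensity in HepG2 cells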
# Outline: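 HepG2 monolayers receive test compounds in duplicate at ten concentrations (0.39 through 200 uM) for 72 hr. They are then formaldehyde-fixed, antibody-labelled for p53, Hoechst-stained and imaged, with activity fitted bidirectionally versus DMSO.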
# [17] = target: Aryl hydrocarbon receptor (Homo sapiens) (UniProt P35869); test: ATG_Ahr_CIS: Attagene CIS-FACTORIAL HepG2 Assay for human Aryl Hydrocarbon Receptor (Ahr) (AID 2282930); details: HepG2 AhR cis-factorial reporter transcription; actives raise or lower the signal
# Outline: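 Reporter mRNA levels, quantified by RT-PCR and fluorescent capillary electrophoresis, reflect endogenous AhR transcriptional activity in HepG2 cells carrying transfected cis-promoter reporter constructs. Readout at 24 h post-dose; gain or loss fitted against DMSO baseline.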
# [18] = target: Retinoic acid receptor alpha (Homo sapiens) (UniProt P10276); test: ATG_DR5_RAR_CIS: Attagene CIS-FACTORIAL HepG2 Assay for human Retinoic Acid Receptor Alpha (RARE), DR5 submotif (AID 2282934); details: HepG2 Attagene cis-factorial RARE DR5 reporter, mRNA; actives raise or lower the signal
# Outline: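 Reporter transcripts from a DR5-regulated unit, measured via RT-PCR plus capillary electrophoresis, reflect endogenous RAR activity in transiently transfected human HepG2 liver cells. Exposure lasted 24 h; gain or loss of signal scored against DMSO.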
# [19] = APR_HepG2_MitoMass_72hr: Apredica 72-hour HepG2 Assay for Mitochondrial Mass (AID 2282924); details: high-content imaging, actives raise or lower the signal;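 also: MitoTracker Red CMXRos stain intensity per cell imaged as mitochondrial mass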
# Outline: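 HepG2, 72 hr cmpd, 10 conc 0.39–200 uM in dup, DMSO 0.5% v/v. MitoTracker Red CMXRos 250 nM 30 min pre-fix; formaldehyde 3.7% fix 30 min RT. HCS imaging, gain/loss fit vs DMSO.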
# Chain of CCAAT/enhancer-binding protein beta (Homo sapiens) (P17676 whole entry, looked up, the tested form may be a part): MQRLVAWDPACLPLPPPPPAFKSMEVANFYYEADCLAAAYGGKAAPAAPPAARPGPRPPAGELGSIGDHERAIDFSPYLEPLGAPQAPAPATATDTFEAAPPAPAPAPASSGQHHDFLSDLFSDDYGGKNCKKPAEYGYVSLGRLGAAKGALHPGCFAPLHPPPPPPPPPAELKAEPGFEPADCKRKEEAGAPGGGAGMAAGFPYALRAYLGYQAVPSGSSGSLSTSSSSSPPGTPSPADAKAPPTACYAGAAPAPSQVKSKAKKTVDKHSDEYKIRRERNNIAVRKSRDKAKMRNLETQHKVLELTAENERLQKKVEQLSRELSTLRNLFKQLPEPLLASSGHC
# Chain of Aryl hydrocarbon receptor (Homo sapiens) (P35869 whole entry, looked up): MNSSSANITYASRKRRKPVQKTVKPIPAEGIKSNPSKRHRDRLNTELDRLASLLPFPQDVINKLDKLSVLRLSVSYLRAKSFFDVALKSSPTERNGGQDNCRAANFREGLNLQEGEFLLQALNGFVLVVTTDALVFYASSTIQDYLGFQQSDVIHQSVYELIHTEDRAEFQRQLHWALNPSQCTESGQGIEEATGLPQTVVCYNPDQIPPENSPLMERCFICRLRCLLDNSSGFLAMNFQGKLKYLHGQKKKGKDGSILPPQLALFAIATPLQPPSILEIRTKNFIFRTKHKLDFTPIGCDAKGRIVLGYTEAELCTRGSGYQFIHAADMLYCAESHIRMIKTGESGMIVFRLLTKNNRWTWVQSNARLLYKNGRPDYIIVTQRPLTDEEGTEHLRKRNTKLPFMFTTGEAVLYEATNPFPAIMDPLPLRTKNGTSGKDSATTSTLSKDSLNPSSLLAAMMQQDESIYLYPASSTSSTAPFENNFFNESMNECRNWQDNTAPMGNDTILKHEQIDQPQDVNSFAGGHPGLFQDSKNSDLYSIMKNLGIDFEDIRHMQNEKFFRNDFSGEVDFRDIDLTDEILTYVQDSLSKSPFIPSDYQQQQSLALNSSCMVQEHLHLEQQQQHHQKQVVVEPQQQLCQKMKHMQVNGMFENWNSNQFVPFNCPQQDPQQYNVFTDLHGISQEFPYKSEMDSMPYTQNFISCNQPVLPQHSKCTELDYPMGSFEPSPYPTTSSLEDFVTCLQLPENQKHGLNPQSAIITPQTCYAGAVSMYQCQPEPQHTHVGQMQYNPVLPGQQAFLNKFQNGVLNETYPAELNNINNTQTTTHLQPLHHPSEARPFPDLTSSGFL
# Chain of Retinoic acid receptor alpha (Homo sapiens) (P10276 whole entry, looked up): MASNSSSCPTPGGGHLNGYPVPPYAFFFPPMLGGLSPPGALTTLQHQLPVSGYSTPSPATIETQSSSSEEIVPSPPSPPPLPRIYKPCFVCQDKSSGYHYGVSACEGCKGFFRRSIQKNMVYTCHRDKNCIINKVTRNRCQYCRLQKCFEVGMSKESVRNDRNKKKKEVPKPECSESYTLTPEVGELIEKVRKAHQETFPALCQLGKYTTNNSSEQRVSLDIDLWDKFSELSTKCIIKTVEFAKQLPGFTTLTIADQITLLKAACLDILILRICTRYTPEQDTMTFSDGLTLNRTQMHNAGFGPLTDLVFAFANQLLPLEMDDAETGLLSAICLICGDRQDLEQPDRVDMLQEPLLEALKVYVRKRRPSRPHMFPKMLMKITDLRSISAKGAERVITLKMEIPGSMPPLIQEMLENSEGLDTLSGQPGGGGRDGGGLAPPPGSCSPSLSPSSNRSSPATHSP
smiles,measurement,setting,value
CSC(C)(C)C=NO,outcome,[1],inactive
same,outcome,[2],inactive
same,outcome,[3],inactive
same,outcome,[4],inactive
same,outcome,[5],inactive
same,outcome,[6],inactive
same,outcome,[7],inactive
same,outcome,[8],inactive
same,outcome,[9],inactive
same,outcome,[10],inactive
same,outcome,[11],inactive
same,outcome,[12],inactive
same,outcome,[13],inactive
same,outcome,[14],inactive
same,outcome,[15],inactive
CCOc1ccc(C(C)(C)COCc2cccc(Oc3ccccc3)c2)cc1,AC50,[1],68.3 µM (active)
same,outcome,[2],inactive
same,outcome,[3],inactive
same,outcome,[5],inactive
same,outcome,[6],inactive
same,outcome,[7],inactive
same,outcome,[16],inactive
same,outcome,[8],inactive
same,outcome,[9],inactive
same,outcome,[10],inactive
same,outcome,[11],inactive
same,outcome,[12],inactive
same,outcome,[17],inactive
same,outcome,[13],inactive
same,outcome,[14],inactive
same,outcome,[15],inactive
CCCCN(CCCC)SN(C)C(=O)Oc1cccc2c1OC(C)(C)C2,AC50,[1],56.8 µM (active)
same,AC50,[2],59.9 µM (active)
same,outcome,[3],inactive
same,AC50,[5],97.1 µM (active)
same,AC50,[6],66.8 µM (active)
same,outcome,[7],inactive
same,outcome,[8],inactive
same,outcome,[9],inactive
same,outcome,[10],inactive
same,outcome,[11],inactive
same,AC50,[12],100 µM (active)
same,outcome,[17],inactive
same,outcome,[13],inactive
same,outcome,[14],inactive
same,outcome,[15],inactive
Nc1ccc(Cl)cc1,outcome,[1],inactive
same,outcome,[2],inactive
same,outcome,[3],inactive
same,outcome,[5],inactive
same,outcome,[6],inactive
same,outcome,[7],inactive
same,outcome,[16],inactive
same,outcome,[8],inactive
same,outcome,[9],inactive
same,outcome,[10],inactive
same,outcome,[11],inactive
same,outcome,[12],inactive
same,outcome,[17],inactive
same,outcome,[13],inactive
same,outcome,[14],inactive
same,outcome,[15],inactive
ClC(Cl)(Cl)c1ccccc1,outcome,[1],inactive
same,outcome,[2],inactive
same,outcome,[3],inactive
same,outcome,[5],inactive
same,outcome,[6],inactive
same,outcome,[7],inactive
same,outcome,[16],inactive
same,outcome,[8],inactive
same,outcome,[9],inactive
same,outcome,[10],inactive
same,outcome,[11],inactive
same,outcome,[12],inactive
same,outcome,[13],inactive
same,outcome,[14],inactive
same,outcome,[15],inactive
O=P(Oc1ccccc1)(Oc1ccccc1)Oc1ccccc1,AC50,[1],63.2 µM (active)
same,AC50,[2],66.4 µM (active)
same,outcome,[3],inactive
same,AC50,[5],79.4 µM (active)
same,AC50,[6],70.9 µM (active)
same,outcome,[7],inactive
same,AC50,[16],68.3 µM (active)
same,outcome,[8],inactive
same,outcome,[9],inactive
same,outcome,[10],inactive
same,outcome,[11],inactive
same,AC50,[12],13.5 µM (active)
same,outcome,[17],inactive
same,AC50,[13],52.6 µM (active)
same,outcome,[14],inactive
same,AC50,[15],54 µM (active)
O=[N+]([O-])c1ccccc1,outcome,[1],inactive
same,outcome,[2],inactive
same,outcome,[3],inactive
same,outcome,[5],inactive
same,outcome,[6],inactive
same,outcome,[7],inactive
same,outcome,[16],inactive
same,outcome,[8],inactive
same,outcome,[9],inactive
same,outcome,[10],inactive
same,outcome,[11],inactive
same,outcome,[12],inactive
same,outcome,[17],inactive
same,outcome,[13],inactive
same,outcome,[14],inactive
same,outcome,[15],inactive
same,outcome,[18],inactive
CCOS(=O)(=O)OCC,outcome,[1],inactive
same,outcome,[2],inactive
same,outcome,[3],inactive
same,outcome,[5],inactive
same,outcome,[6],inactive
same,outcome,[7],inactive
same,outcome,[16],inactive
same,outcome,[19],inactive
same,outcome,[8],inactive
same,outcome,[9],inactive
same,outcome,[10],inactive
same,outcome,[11],inactive
same,outcome,[12],inactive
same,outcome,[13],inactive
same,outcome,[14],inactive
same,outcome,[15],inactive
